Measurements published in PubChem BioAssay AID1159580 (chemical genetic matrix, 2015).
Hit rate of the full screen: of about 5,500 compounds, about 2,000 (36%) were called active. Roughly 18% stayed inconclusive and do not appear here. No stated cut-off is given here; in the data, active means normalized growth mostly below about 0.91 (no sharp cut-off); inconclusive means no clear call, values can overlap the other calls; inactive means mostly above about 0.92. Some of the results follow.

Test: chemical genetic growth profiling, strain panel (AID 1159580);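 further: tested at 20 µM; growth read once vehicle control cultures reached saturation at 30 °C; 1 = growth at the plate median or of vehicle wells; lower values mean less growth of the strain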
Conditions: S. cerevisiae deletion strains, growth OD

Measured: normalized growth

CSC(=NC(=O)c1c(Cl)cccc1Cl)SC
inactive: locus YDR150W, strain NUM1, hits give low values 0.992 | locus YMR263W, strain SAP30, hits give low values 0.931 | locus YNL128W, strain TEP1, hits give low values 0.928 | locus YPL055C, strain LGE1, hits give low values 0.919
active: locus YAL013W, strain DEP1, hits give low values 0.886 | locus YBR229C, strain ROT2, hits give low values 0.856 | locus YDL101C, strain DUN1, hits give low values 0.866 | locus YDL134C, strain PPH21, hits give low values 0.782 | locus YEL061C, strain CIN8, hits give low values 0.781 | locus YGR078C, strain PAC10, hits give low values 0.912 | locus YHR030C, strain SLT2, hits give low values 0.194 | locus YHR087W, strain rtc3, hits give low values 0.896 | locus YJL187C, strain SWE1, hits give low values 0.82 | locus YJR043C, strain POL32, hits give low values 0.904 | locus YJR075W, strain HOC1, hits give low values 0.776 | locus YLR039C, strain RIC1, hits give low values 0.284 | locus YLR058C, strain SHM2 (second series), hits give low values 0.924 | locus YLR085C, strain ARP6, hits give low values 0.332 | locus YLR262C, strain YPT6, hits give low values 0.275 | locus YML094W, strain GIM5, hits give low values 0.85 | locus YMR219W, strain ESC1, hits give low values 0.932 | locus YMR307W, strain GAS1, hits give low values 0.177 | locus YNL153C, strain GIM3, hits give low values 0.852 | locus YNL298W, strain CLA4 (second series), hits give low values 0.636 | locus YNL322C, strain KRE1, hits give low values 0.925 | locus YNR030W, strain Alg12, hits give low values 0.747 | locus YOL006C, strain TOP1, hits give low values 0.541 | locus YPL241C, strain CIN2, hits give low values 0.663 | locus YPR135W, strain CTF4, hits give low values 0.313
